PubChem BioAssay AID2762 (National Center for Advancing Translational Sciences (NCATS), 2010)
Inconclusive results are not listed. Calls of active or inactive are those of the source. Calls follow the shape of the dose curve; as a rule, active = well fitted inhibition curve with a large enough effect; inconclusive = small, poorly fitted or top-dose-only effect, or effect the other way; inactive = no such curve, though single readings can be large or run the other way.

The compounds below were run against Nuclear receptor ROR-gamma (Mus musculus) (UniProt P51450) (assay: Concentration response confirmation assay for inhibitors of ROR gamma transcriptional activity). Settings: Drosophila S2 Gal4-RORgamma UAS-luciferase, 20 h; series mostly up to 46.1 µM.
Description: NIH Molecular Libraries Probe Production Network [MLPCN] NIH Chemical Genomics Center [NCGC] MLPCN Grant: R03 DA026211-01 Assay Provider: Dan Littman, New York University Assay Overview: The retinoic acid-related orphan receptor (ROR) gamma is a transcription factor that has a central role in the differentiation of Th17 cells, a subset of T helper cells that secrete the inflammatory cytokines IL-17, IL-17F, and IL-22. Th17 cells have been implicated in graft versus host disease, autoimmune disease and asthma. ROR gamma is induced in naive T helper cells in the presence of TGF-beta combined with IL-6, IL-21, or IL-23, and thereafter directs the expression of the Th17 lineage cytokines. To study the mechanism of action of ROR gamma, an insect cell-based assay was screened. This Drosophila Schneider cell line was stably transfected with two vectors: a gene expressing a fusion of the Gal4 DNA binding domain and ROR gamma transactivation domain under the control of the metallothionine promoter and a Photinus luciferase reporter regulated by the Gal4 binding site enhancer, UAS. […] Small molecule inhibitors of ROR gamma activity are detected by a decrease in luciferase reporter activity.
Assay Protocol Summary: For screening, 600 cells in 4 uL/well were dispensed into white solid 1536-well plates (Grenier) using a solenoid-based dispenser. Following transfer of 23 nL compound or DMSO vehicle by a pin tool, the plates were incubated 1 hr at ambient temperature, and 1 uL/well copper sulfate (700 uM final concentration) was added. The plates were centrifuged 15 s at 1000 RPM and incubated 20 hr at ambient temperature. After addition of 1.5 uL Photinus luciferase detection reagent, the plates were incubated 10 min at ambient temperature and then read by an ViewLux (Perkin Elmer) to detect luminescence. Keywords: NIH Roadmap, MLPCN, MLI, MLSMR, qHTS, NCGC, qHTS, nuclear hormone receptor, retinoic acid-related orphan receptor, ROR gamma

Chain of Nuclear receptor ROR-gamma (Mus musculus) (P51450 whole entry, looked up, the tested form may be a part): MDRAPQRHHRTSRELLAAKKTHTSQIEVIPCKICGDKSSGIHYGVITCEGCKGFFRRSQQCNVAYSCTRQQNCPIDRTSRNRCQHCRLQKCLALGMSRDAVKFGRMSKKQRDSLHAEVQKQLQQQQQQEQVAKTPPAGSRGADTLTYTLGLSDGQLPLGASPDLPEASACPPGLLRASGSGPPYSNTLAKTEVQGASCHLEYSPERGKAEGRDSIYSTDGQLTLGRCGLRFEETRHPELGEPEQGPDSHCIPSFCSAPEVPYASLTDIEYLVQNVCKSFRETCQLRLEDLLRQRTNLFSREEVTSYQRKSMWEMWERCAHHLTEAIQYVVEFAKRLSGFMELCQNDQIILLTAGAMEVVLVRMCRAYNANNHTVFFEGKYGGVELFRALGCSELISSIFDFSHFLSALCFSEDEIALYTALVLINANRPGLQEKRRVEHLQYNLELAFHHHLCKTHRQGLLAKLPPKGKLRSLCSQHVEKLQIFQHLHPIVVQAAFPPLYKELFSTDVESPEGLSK

Potency, active:
COc1ccc(-c2cc(C(=O)NNC3=NCCC3)c3c(C)nn(-c4ccccc4)c3n2)cc1 4.45 µM
COc1ccc2nc(N3C(=O)CNC3=S)sc2c1 1.99 µM
O=S(=O)(NCc1ccccn1)C(F)(F)F 7.05 µM
CCOc1ccc(C(=O)Nc2nc3ccccc3[nH]2)cc1OCC 11.2 µM
Oc1ccc(COCc2ccccc2)c2cccnc12 1.58 µM
COC(=O)c1ccc(Oc2cc(C)nc(-n3nc(C)cc3C)n2)cc1 1.58 µM
COc1cc(C2c3cc4c(cc3C(OC3OC5COC(c6cccs6)OC5C(O)C3O)C3COC(=O)C23)OCO4)cc(OC)c1O (stereo not given) 4.99 µM
Cc1ccc(Oc2nc(-c3ccccn3)nc3ccccc23)cc1 0.396 µM
O=S(=O)(c1ccc(NC(=S)N/N=C/c2ccc(Oc3ccccc3)cc2)cc1)N1CCOCC1 1.12 µM
COc1ccc(/C=C/C(=O)NC(=S)NCC2CCCO2)cc1 (stereo not given) 11.2 µM
CCN(CC(=O)NCCc1ccc(Cl)cc1)Cc1nc2ccccc2c(=O)[nH]1 12.5 µM
COC(=O)c1ccc(OCC(=O)c2ccc(O)cc2O)cc1 0.125 µM
CCOC(=O)c1ccc2nc(Nc3nc4ccc(F)cc4s3)sc2c1 5.6 µM
COc1ccc2oc(=O)c(C(=O)Nc3ccccc3C)cc2c1 1.25 µM
Cc1ccc(C)c(/C=N/n2cc(-c3ccccc3)[nH]c2=S)c1 0.791 µM
CC(C)(C)S(=O)(=O)c1cnc2c(-c3ccsc3)cnn2c1N 22.3 µM
Cc1cc(C)c2[nH]c(C(=O)Nc3ccc4c(c3)OCO4)cc2c1 0.125 µM
O=C(/C=C/c1ccc(S(=O)(=O)N2CCOCC2)cc1)NC(=S)Nc1ccc(N2CCOCC2)cc1 9.96 µM
Fc1cccc2sc(Nc3nnc(-c4ccco4)o3)nc12 1.99 µM
S=c1nc(COc2ccccc2)[nH]c2ccccc12 6.28 µM
CCN(CC(=O)Nc1ccc2c(c1)CCC2)Cc1nc2ccccc2c(=O)[nH]1 8.88 µM
Cc1nn(-c2cc(C)c3ccccc3n2)c2c1C1C(C2)C1(C)C (stereo not given) 6.28 µM
CCOC(=O)[C@@H]1[C@H]2COc3cc(OC)ccc3[C@@H]2N2C(=O)N(c3ccc(C)cc3)C(=O)[C@@]12C 14.1 µM
O=C(CCCN1C(=O)/C(=C/c2ccccc2Cl)SC1=S)NNC(=O)c1ccc(Cl)cc1Cl 1.58 µM
CCN1CCCc2cc(CN(CCN3CCOCC3)C(=S)Nc3ccccc3C)ccc21 9.96 µM
Cc1cc(NC(=O)CN2CCOCC2)n(-c2nc3ccccc3s2)n1 15.8 µM
COc1ccc(-c2cc(C(F)(F)F)nc(S(=O)(=O)CCCC(=O)Nc3cccnc3Cl)n2)cc1OC 11.2 µM
O=C(CCN1C(=O)/C(=C/c2ccccc2Cl)SC1=S)N1CCCC1 11.2 µM
Cc1ccc(OCCn2cc(C(=S)N3CCCC3)c3ccccc32)cc1C 12.5 µM

Potency, inactive:
O=C(Cn1c(=O)oc2ccc(Cl)cc21)Nc1ccon1
O=C(NCC1CCCO1)C(C(=O)c1ccccc1)n1ccccc1=O (stereo not given)
O=c1oc2c3c(nn2c2ccccc12)CCCC3
CCOC(=O)Cc1ccc(NC(=O)c2ccc(C(C)(C)C)cc2)cc1
O=C(COc1ccccc1Cl)NCCCN1CCOCC1
CC(=O)c1cccc(N(CC(=O)Nc2ccccc2C(=O)N2CCCC2)S(C)(=O)=O)c1
C=C(C)c1cccc(C(C)(C)NC(=O)N2CCN(CC)CC2)c1
CCOC(=O)C1CCN(c2ncnc3c2cnn3-c2ccc(OC)cc2)CC1
Cc1sc2ncnc(Sc3nnc4sc5ccccc5n34)c2c1C
COc1cccc(-c2cc(C(=O)N3CCc4ccccc4C3)[nH]n2)c1
CCOC(=O)c1sc(NC(=O)c2sc(C)nc2C)nc1C
